The record followed here is PubChem BioAssay AID2013 (Sanford-Burnham Center for Chemical Genomics, 2009).

For orientation: inhibition means the change of the read-out against control, counted positive when it falls.

Screen size: about 290,000 compounds; about 370 (0.13%) were called active. What follows is part of a selection rich in actives, with near analogues and random picks from the rest. Results with a measured potency or affinity are listed apart. A number with no mark means an inactive call.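 How the source made its calls: active means spots per cell inhibited over 60%, with over 100 cells counted and total cytoplasm intensity under 500,000; inconclusive means wells with under 100 cells, flagged as likely toxic; inactive means the rest.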

Chain of G-protein coupled receptor 55 (Homo sapiens) (Q9Y2T6 whole entry, looked up): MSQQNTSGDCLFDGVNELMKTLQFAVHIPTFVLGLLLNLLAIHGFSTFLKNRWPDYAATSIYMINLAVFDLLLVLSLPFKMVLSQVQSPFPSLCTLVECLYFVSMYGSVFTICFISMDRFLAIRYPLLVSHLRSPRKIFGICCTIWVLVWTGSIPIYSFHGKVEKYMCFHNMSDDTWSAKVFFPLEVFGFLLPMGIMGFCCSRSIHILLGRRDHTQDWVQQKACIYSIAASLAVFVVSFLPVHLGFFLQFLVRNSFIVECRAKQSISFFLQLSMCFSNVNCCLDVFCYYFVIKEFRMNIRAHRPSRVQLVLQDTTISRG

This test has as its target G-protein coupled receptor 55 (Homo sapiens) (UniProt Q9Y2T6). Put plainly: inhibition of LPI-stimulated GPR55 beta-arrestin translocation – imaging, U2OS, beta-arrestin-GFP, LPI agonist, primary screen (AID 2013).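 Further: U2OS cells stably carrying GPR55 and arrestin-GFP stimulated by 5 µM LPI near EC80; imaged beta-arrestin-GFP aggregate spots per cell after agonist stimulation; plate controls were LPI-stimulated DMSO wells for no effect and DMSO wells without LPI for full effect.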 As to conditions: LPI antagonism, at 10 µM, stronger effect = higher value.
As for `CCOC(=O)C1=C(C)NC(=O)NC1c1ccc(Br)o1` (centres undefined), the inhibition was -4%.
Then `CC(C(=O)Nc1ccccc1Oc1ccccc1)c1ccccc1` (centres undefined), with 83.2% (active).
Consider `COc1ccc(C2c3ccc(O)cc3Oc3ncn4nc(-c5ccccn5)nc4c32)cc1OC` (centres undefined), for which the inhibition is 14.6%.
For `COc1ccc(C(=O)N(CCCO)C(C)C(=O)NC2CCCCC2)cc1OC` (centres undefined), the inhibition was -11.9%.
The same measure for `COC(=O)c1cc(C#N)c(Oc2ccc(F)cc2)nc1C`: 20.6%; for `COc1ccc(-n2ncc3c(=O)n(CC(=O)Nc4ccc5c(c4)OCCO5)cnc32)cc1`: 0.6%; for `COc1ccc(C(OC(=O)c2ccco2)C(=O)NCc2ccco2)cc1` (centres undefined): 14.6%.
Then `CCOC(=O)c1c(C)[nH]c(C)c1S(=O)(=O)N(C)CC(=O)Nc1cccc(F)c1`, with 8%; and `O=C(N/N=C/c1ccc(Cl)c([N+](=O)[O-])c1)c1cc(-c2ccc3c4c(cccc24)CC3)n[nH]1`, with 76.6% (active).
Then `CC(=O)Nc1ccc(S(=O)(=O)NNC(=O)C2CCCCC2)cc1`, with 0.1%; and `COc1ccc(-c2c3c(=O)n(C)c(=O)n(C)c3cn2-c2cc(OC)ccc2OC)cc1`, with 11.5%.
As for `O=C(NCc1ccc2c(c1)OCO2)c1nc(Cn2cc([N+](=O)[O-])cn2)no1`, the inhibition is -20%.
`CC(C)(C)c1nn(-c2ccccc2)c2[nH]c(=O)c(CNCc3ccco3)cc12`: the inhibition is 39.5%.
In the case of `COC(=O)c1c(-c2ccccc2)csc1N`, the inhibition was 1.1%.
The same measure for `COc1ccc(N2C(=O)CCC2=O)c(OC)c1`: 1.4%; for `CS(=O)(=O)N(CC(O)CON=C1c2ccccc2-c2ccccc21)c1ccc(F)cc1` (centres undefined): 4.1%.
Turning to `O=C(CSc1ccccc1C(=O)N1CCCCC1)NCC1CCCCC1`, the inhibition was 15.6%.
For `[N-]=[N+]=N[C@@H](CCN1CC[C@H](NC(=O)OCc2ccccc2)CCC1=O)c1ccccc1`, the inhibition was 6.9%.
Consider `CCCNC(=O)c1nnsc1S(=O)(=O)c1ccc(Cl)cc1`, for which the inhibition was 31.8%.
For `CC(=O)Nc1ccc(NC(=O)CC23CC4CC(CC(C4)C2)C3)cc1`, the inhibition was 55.6%.
Consider `COc1cccc(NCc2cc3c(C(C)(C)C)nn(-c4ccccc4)c3[nH]c2=O)c1`, for which the inhibition is 22.7%.
`COc1ccc(C(=O)NC(C)Cc2cnccn2)cc1OC1CCN(C(C)C)CC1` (centres undefined): the inhibition is 18.7%.
For `COC(=O)c1cnc(SCC(=O)c2ccccc2)n1C`, the inhibition was 2%.
The same measure for `Cc1cc(C)cc(NC2=C(N)C(=O)c3ccccc3C2=O)c1`: 6.8%; for `COc1ccc(-c2csc(Nc3ccc(S(=O)(=O)Nc4cc(C)on4)cc3)n2)cc1`: 5.4%; for `Fc1ccc(-c2n[nH]c(=S)c3ccccc23)cc1`: 98% (active).
Then `O=C(NCc1ccccc1)c1ccc(C2SCC(=O)N2Cc2ccccc2)cc1` (centres undefined), with 4.1%; and `O=C(c1ccccc1)N1N=C(c2ccccc2)CC1c1ccccc1[N+](=O)[O-]` (centres undefined), with 4%; and `COc1cc(/C=N/NC(=O)C2CC(=O)N(c3ccc(C)cc3)C2)cc(OC)c1OC` (centres undefined), with 6.8%.
The same measure for `COc1ccc(C2Nc3cc(OC)ccc3-n3cccc32)cc1` (centres undefined): 8.6%.
Consider `COc1ccc(C(CCNC(C)c2ccccc2)c2ccc(F)cc2)cc1` (centres undefined), for which the inhibition is 29.1%.
On to `Cc1cc(C)nc(Nc2n[nH]c(-c3ccccc3Cl)n2)n1`, for which the inhibition was 0.2%.
Then `Cc1ccc(NC(=S)N(CCCN2CCOCC2)Cc2cccs2)c(C)c1`, with 25.2%; and `CC(C)N1CCC(N2CCN(Cc3ccc(-c4ccc(Cl)cc4)o3)CC2CCO)CC1` (centres undefined), with 0.6%; and `O=C(NCCN1CCNC1=O)C1CCC(=O)N(Cc2cccc(C(F)(F)F)c2)C1` (centres undefined), with -10.6%.
Then `Cc1cc(/C=N/Nc2ccc([N+](=O)[O-])cn2)c(C)n1-c1ccccc1`, with 13.4%.
The same measure for `O=C(CCCn1c(=O)[nH]c2ccccc2c1=O)N1CCN(c2ccccn2)CC1`: 3.9%.
For the molecule `CCOC(=O)C(C)(C)NS(=O)(=O)c1ccc(Cl)c([N+](=O)[O-])c1`, the inhibition is 6.3%.
Then `Cc1ccc(NC(=O)CN(C)C(=O)CCOc2cccc(C)c2)cc1`, with 7.3%.
As for `COC(=O)C1=C(C)N(Cc2ccccc2)C(=O)/C1=C\c1ccco1`, the inhibition is 2.2%.
Then `Cc1cccn2c(=O)c3cc(C(=O)NC4CCCC4)c(=N)n(C4CCCCC4)c3nc12`, with 19.8%; and `CCOC(=O)c1ccccc1NC(=S)N1CCCCC1`, with 4.2%.
Consider `CCOC(=O)c1sc(NC(=O)CSc2ncn(-c3ccccc3)n2)nc1C`, for which the inhibition was 14.4%.
Then `O=C1CC(SC(=Nc2ccccc2)Nc2ccccc2)C(=O)N1c1ccc(Cl)cc1` (centres undefined), with 6.2%.
For `Cn1c(N)c(C(=O)COC(=O)CCC2CCCCC2)c(=O)n(C)c1=O`, the inhibition was 8.4%.
Then `Cc1cc(C(=O)CSc2nnnn2-c2ccc(O)cc2)c(C)n1C`, with 3.7%; and `Cc1cc2c(cc1S(=O)(=O)Nc1ccc(F)cc1)n(C)c(=O)c(=O)n2C`, with 9.6%; and `Cc1ccc2cccc(Oc3ncnc4scc(-c5ccccc5)c34)c2n1`, with 77.9% (active).
Turning to `Clc1ccc(-n2nnnc2-c2cnc(-c3ccncc3)nc2-c2cccs2)cc1`, the inhibition was 6.4%.
On to `O=C1CSC(c2ccc(Cl)cc2Cl)N1c1ccccn1` (centres undefined), for which the inhibition was 22.4%.
Regarding `O=C(COC(=O)C1CC2C=CC1C2)Nc1cccc(S(=O)(=O)N2CCCCC2)c1` (centres undefined), the inhibition was -15.5%.
As for `COc1cc(C2c3c(oc4ccc(C)cc4c3=O)C(=O)N2c2cc(C)ccn2)cc(OC)c1OC` (centres undefined), the inhibition was 17.6%.
The same measure for `Cc1ccc(-c2ccccc2[C@@H]2C[C@H]3CN(C)C(=O)[C@]34CCCN24)o1`: -2.8%.
Then `Oc1oc(-c2ccc(Br)cc2)nc1C=Nc1ccc(Br)cn1`, with -0.2%; and `CCOC(=O)c1ccc(NC(=O)c2ccc3c(c2)C(=O)N(Cc2cccnc2)C3=O)cc1`, with -16.9%.
Then `Cc1ccc(/C=N/Nc2nc(C)cc(C)n2)cc1`, with 0.6%; and `CCOc1ccccc1NC(=O)NCc1ccco1`, with 11.3%; and `COc1cc(/C=C2/C(=O)NN(c3ccc(C)c(Cl)c3)C2=O)cc([N+](=O)[O-])c1O`, with 2.2%.
Turning to `CC1=NOC(=O)/C1=C/c1ccc(-c2ccc(Cl)cc2)o1`, the inhibition is 7.3%.
